Assay outcomes as filed in PubChem BioAssay.
An excerpt weighted towards active compounds, which were near 18% of everything screened.
TDP1 block = qHTS Assay for Inhibitors of Tyrosyl-DNA Phosphodiesterase (TDP1); recombinant TDP1, AlphaScreen DNA substrate cleavage; Potency, µM (doses to about 130 µM), hits mostly inhibitors; AID 485290, 2010; Tyrosyl-DNA phosphodiesterase 1 (Homo sapiens), Q9NUW8; actives 0.28% (n = 350,000); further: nearly all actives have a fitted effect of over 40% in size
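AlphaScreen read-out: signal falls as enzyme removes the 3' tyrosine-FITC from a 5'-biotinylated DNA oligo (15 nM, 5 min, RT). Enzyme was E. coli-made recombinant Tdp1 at 1 nM, exposed to compound for 15 min beforehand; beads 10 ug/ml, 10 min.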
GCN5L2 inh = qHTS Assay for Inhibitors of GCN5L2 | Histone acetyltransferase KAT2A (Homo sapiens), Q92830 | GCN5L2 HAT assay, ThioGlo1 CoA-SH fluorescence | Potency, µM (series often up to 58.9 µM), usual class: inhibitors | actives 0.21% (n = 390,000)
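Enzyme at 20nM final was mixed with library compounds for 15 min at room temperature. Peptide H3(1-25) at 75uM, acetyl-CoA at 70uM and ThioGlo1 at 50uM were then added. Plates were read immediately and after 20 min (Ex340nm/Em540nm).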
VDR inh = Inhibitors of the vitamin D receptor (VDR): qHTS | Vitamin D3 receptor (Homo sapiens), P11473 | VDR-SRC2-3 peptide fluorescence polarization, 2 h | Potency, µM, actives largely listed as inhibitors | actives 0.93% (n = 400,000) | AID 504847, 2011
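The screen uses fluorescence polarization to detect compounds that interfere with recruitment of the SRC2-3 coactivator peptide to VDR; plates are read after 2 h at room temperature.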
DT40 TDP1 CPT = qHTS for Inhibitors of human tyrosyl-DNA phosphodiesterase 1 (TDP1): qHTS in cells in presence of CPT. chicken DT40 Tdp1-/-;hTDP1 cells + 20 nM CPT, ATP luminescence, 48 h. Potency, µM (doses to about 46.2 µM), hits mostly inhibitors. actives 12% (n = 420,000). AID 686979, 2013; further: nearly all actives have a fitted effect of over 55% in size
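Cell growth measured by CellTiter-Glo luminescence after a minimum 48 h, 37 C compound exposure with 20 nM CPT in Tdp1-knockout DT40 cells stably expressing hTDP1, seeded 400/well; qHTS titration format.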
TDP1 cell noCPT = qHTS for Inhibitors of human tyrosyl-DNA phosphodiesterase 1 (TDP1): qHTS in cells in absence of CPT; Potency, µM (top dose mostly 46.2 µM), most hits filed as inhibitors; AID 686978, 2013; DT40 Tdp1-/- hTDP1 cells, no CPT, ATP luminescence, 48 h; actives 15% (n = 420,000); further: nearly all actives have a fitted effect of over 55% in size
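Compound effects on proliferation are scored in DT40 Tdp1-/-;hTDP1 cells in the absence of CPT. ATP levels (CellTiter-Glo luminescence) are recorded after a ≥48 hr, 37 °C incubation.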
PLK1 PBD block = qHTS for Inhibitors of PLK1-PDB (polo-like kinase 1 - polo-box domain): Primary Screen; actives 2.8% (n = 360,000); Potency, µM, usual class: inhibitors; Plk1 PBD binding of FITC phosphopeptide, fluorescence polarization; Serine/threonine-protein kinase PLK1 (Homo sapiens), P53350; further: series mostly up to about 57 µM; nearly all actives have a fitted effect of over 65% in size
Target sequence (P53350 whole entry, looked up, the tested form may be a part): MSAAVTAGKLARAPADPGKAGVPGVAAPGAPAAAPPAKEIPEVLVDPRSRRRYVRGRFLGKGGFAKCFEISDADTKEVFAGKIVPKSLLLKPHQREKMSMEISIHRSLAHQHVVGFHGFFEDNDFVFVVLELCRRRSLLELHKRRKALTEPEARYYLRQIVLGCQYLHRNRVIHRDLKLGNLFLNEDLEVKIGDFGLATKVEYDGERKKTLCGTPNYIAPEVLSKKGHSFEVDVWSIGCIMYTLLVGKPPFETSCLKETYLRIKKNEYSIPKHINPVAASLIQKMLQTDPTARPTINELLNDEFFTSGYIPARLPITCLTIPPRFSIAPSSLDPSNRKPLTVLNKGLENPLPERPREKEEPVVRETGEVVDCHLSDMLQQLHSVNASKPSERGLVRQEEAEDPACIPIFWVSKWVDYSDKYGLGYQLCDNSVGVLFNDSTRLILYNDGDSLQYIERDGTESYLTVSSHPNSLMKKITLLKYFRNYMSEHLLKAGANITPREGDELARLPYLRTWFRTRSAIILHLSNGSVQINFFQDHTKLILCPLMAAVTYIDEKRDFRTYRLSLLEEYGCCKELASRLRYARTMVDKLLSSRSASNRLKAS
Hits are given with their value; . = inactive; ? = inconclusive; / = no result shown; [ ] = dose if it differs, or a comment. The call rests on the fitted dose curve; in most records, active means well fitted curve in the direction sought with a large enough effect; inconclusive means small, poorly fitted or top-dose-only effect, or another doubt; inactive means no such curve, though single readings can be large; an effect the other way counts as inactive or inconclusive.

SMILES	TDP1 block	GCN5L2 inh	VDR inh	DT40 TDP1 CPT	TDP1 cell noCPT	PLK1 PBD block
Cn1c2ccccc2c(=O)c2ccc(C#CC3(O)CCCCC3)cc21	/	.	.	13µM	10.3µM	.
COCCn1c(N)c(N(Cc2ccccc2)C(=O)CSCC(=O)Nc2ccc(OC)cc2)c(=O)[nH]c1=O	/	.	.	.	.	.
Oc1ccc(NCc2ccccc2OCc2ccc(Cl)cc2)cc1	.	.	?	29µM	21µM	/
CC[C@@H]1[C@H]2CCCC(=O)N3CC[C@@H](C[C@@H]1Nc1ccccc1)[C@@H]23	/	.	.	?	17.8µM	.
CCCCCCCCC	.	/	/	/	/	/
COc1ccc(NS(=O)(=O)c2ccc3c(c2)CCN3C(=O)CCC(=O)O)cc1OC	/	.	.	.	.	.
CCCCC#Cc1ccccc1CC(=O)Nc1ccccc1	50µM	.	.	?	.	.
COc1ccc(NC(=O)N2CCc3nc(-c4ccccc4)c4c(c3C2)CO[C@@H](C)C4)cc1	.[12.3 µM]	/	/	/	/	/
COc1cccc(-c2nn(C)c3sc(C(=O)NCc4ccc(C)o4)cc23)c1	.	.	?	?	23µM	?
Cc1cc(C)cc(N(C(=O)c2snc(C(N)=O)c2N)C(C(=O)NCC2CCCO2)c2ccc(C)o2)c1 (configuration not stated)	.	.	.	?	21µM	.
O=C1[C@H]2[C@@H]3CCN1CCC[C@@H]2C=C[C@@H]3c1ccc(Br)cc1	/	/	/	?	18µM	.
COC(=O)c1ccc(C2C(C(=O)c3cc4ccccc4o3)=C(O)C(=O)N2c2cc(C)on2)cc1 (configuration not stated)	.	.	.	.	.	?
CCOc1ccc(CNC(=O)c2cc3cc(S(=O)(=O)N4CCCCC4)ccc3n2C)cc1	.	.	.	18.4µM	16.4µM	/
CCN(Cc1ccccc1)C(=O)CCS(=O)(=O)c1ccc2c(c1)NC(=O)CO2	.	.	.	?	.	21µM
O=C(O)CCCN1C(=O)C(=O)/C(=C(/O)c2ccccc2)C1/C=C/c1ccccc1 (configuration not stated)	.	.	?	?	.	13µM
O=C(/C=C/c1ccc(F)cc1)NC(=S)Nc1ccccc1C(=O)NC1CCCCC1	.	.	.	16µM	13µM	.
CC1=CC(C)(C)NC(=S)N1c1ccccc1C	.	.	.	?	25.9µM	.
CN1CCN(c2ccc(-c3cc(NC=O)c4ncc(-c5ccc(F)c(Cl)c5)n4c3)cc2)CC1	/	/	/	11.6µM	16.4µM	.
Cn1cccc1-c1nc2ccccc2[nH]1	.	.	.	.	.	.
COc1ccccc1C(C(=O)c1ccccc1)c1ccc(O)cc1 (configuration not stated)	/	/	/	?	?	.
O=C(COC(=O)c1cccc(C(=O)OCC(=O)c2ccc(Br)cc2)n1)c1ccc(Br)cc1	.	.	.	16µM	?	.
Cc1cccc(OCCn2c(CCNC(=O)C3CCCCC3)nc3ccccc32)c1	.	/	.	?	?	/
CCCCCCN1C[C@@H](O)[C@H](n2cc(COC(=O)c3ccccc3)nn2)C[C@@H]1c1ccccc1	/	/	/	?	?	.
CCc1nnc(N/N=C/c2ccc(N3CCC(C)CC3)c([N+](=O)[O-])c2)n1N	.	.	18µM	?	?	.
COc1ccc(Cl)cc1C(=O)N(Cc1nc(-c2cccc(C)c2)no1)C(C)C	.	.	.	6.51µM	6.51µM	.
SMILES	TDP1 block	GCN5L2 inh	VDR inh	DT40 TDP1 CPT	TDP1 cell noCPT	PLK1 PBD block
Cc1ccc(C(=O)/C=C/c2ccc(Br)cc2)o1	.	.	?	?	23µM	.
CCOc1ccc(OCCNC(=O)C(NC(=O)c2c(F)cccc2F)C(C)C)cc1 (configuration not stated)	.	.	.	.	.	.
COc1ccc(Cn2c(C(=O)O)c(CNCc3ccc(C)o3)c3ccc(OC)cc32)cc1	.	.	.	23.1µM	.	/
CN(C)S(=O)(=O)c1ccc(C(=O)NCCC(=O)N2CCCC2)cc1	/	.	?	.	.	.
Cc1ccc(C)c(S(=O)(=O)c2c[nH]c(=S)[nH]c2=O)c1	.	.	.	.	.	.
COc1ccc(C(=O)C2CCCN(Cc3c[nH]c4ccccc34)C2)c(OC)c1 (configuration not stated)	/	.	.	7.3µM	9.2µM	.
Cc1ccc(N(CC(=O)N2CCN(c3cccc(C)c3C)CC2)S(=O)(=O)c2c(C)nn(C)c2C)cc1	.	.	.	8.2µM	9.2µM	/
Cc1ccc(NC(=O)Cn2c(=O)oc3cc(S(=O)(=O)NCc4ccccc4)ccc32)cc1	.	.	.	?	?	/
C=CCNC(=O)CCCOc1cc(C)ccc1C	.	.	.	.	.	27µM
COCc1cc(C)nc2sc(C(=O)NN)c(-n3cccc3)c12	.	.	.	.	.	.
Cc1ccc(S(=O)(=O)N(C)c2ccc(C(=O)NCC(c3cccs3)N3CCOCC3)cc2)cc1 (configuration not stated)	.	.	.	20.6µM	?	.
O=C(CSc1oc(-c2ccco2)nc1S(=O)(=O)c1ccc(Br)cc1)c1ccccc1	.	.	.	?	?	/
Cc1ccc(Nc2c(-c3ccc(N4CCOCC4)cc3)nc3ncccn23)c(C)c1	.	.	.	?	16µM	.
O=C1/C(=C/c2ccccc2)SC(=S)N1CCCC(=O)N1CCCCC1CCO (configuration not stated)	.	.	.	?	?	.
CCCCCCCCCCCCCCC(F)C(=O)O (configuration not stated)	.	.	.	.[4.12 µM]	.[4.12 µM]	/
CCC(=O)N1CCc2cc(S(=O)(=O)CCC(=O)NCc3ccccc3Cl)ccc21	.	.	.	?	.	/
CC(C)c1ccc(C2=CC(c3cccc(Cl)c3)n3ncnc3N2)cc1 (configuration not stated)	.	.	.	?	23µM	/
COCCCNC(=O)C1c2ccccc2Oc2ccccc21	/	.	.	.	.	.
COc1ccc(-c2ccc(CCC(=O)O)n2CC(=O)Nc2cccc(Cl)c2C)cc1	.	.	.	.	.	/
COC(=O)C1CCN(Cc2ccc3c(c2)CN(C(=O)c2cc4ccccc4n2C)CCO3)CC1	/	/	/	.[9.04 µM]	?	/
